Source: PubChem BioAssay (NCI)
This is part of a sample that, as a whole, favours compounds with a hit. Of some 83,000 tested, about 20% had one in any assay.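 Results are percent growth after 48 hours of single-concentration exposure. 100 means growth as in untreated cells, lower positive values show inhibition; negative values down to -100 show cell death.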 A number with no mark means an inactive call. Activity calls are given as the source filed them. The calls were made as follows: active = growth percent below 10; inactive = the rest.

How the values were obtained:
Assay in all cases: NCI-60 one-dose screen, 48 h (100 = growth as untreated, 0 = no growth, -100 = all killed)
Details in all cases: 10 µM
786-0 renal = test system: 786-0 renal
MALME-3M melanoma = test system: MALME-3M melanoma
MDA-MB-231 breast = test system: MDA-MB-231 breast
SF-268 CNS = test system: SF-268 CNS
SF-295 CNS = test system: SF-295 CNS
UACC-257 melanoma = test system: UACC-257 melanoma
SK-MEL-28 melanoma = test system: SK-MEL-28 melanoma
EKVX NSCLC = test system: EKVX NSCLC
UO-31 renal = test system: UO-31 renal
TK-10 renal = test system: TK-10 renal
ACHN renal = test system: ACHN renal
CAKI-1 renal = test system: CAKI-1 renal
A498 renal = test system: A498 renal
OVCAR-8 ovarian = test system: OVCAR-8 ovarian
OVCAR-5 ovarian = test system: OVCAR-5 ovarian
OVCAR-3 ovarian = test system: OVCAR-3 ovarian
HS 578T breast = test system: HS 578T breast
BT-549 breast = test system: BT-549 breast
MDA-MB-435 melanoma = test system: MDA-MB-435 melanoma
SW-620 colon = test system: SW-620 colon

COc1ccc(-n2c(SCC(=O)NNS(=O)(=O)c3ccccc3)nc3ccc(Cl)cc3c2=O)cc1 was tested, and the growth (786-0 renal) was 101%, the growth (MALME-3M melanoma) was 117% and the growth (MDA-MB-231 breast) was 89.3%. It also gave a growth (SF-268 CNS) of 102%, a growth (SF-295 CNS) of 102% and a growth (UACC-257 melanoma) of 117%. The growth (SK-MEL-28 melanoma) was 98.3%, the growth (EKVX NSCLC) was 95.6% and the growth (UO-31 renal) was 63.5%. For the same compound, the growth (TK-10 renal) was 109%, the growth (ACHN renal) was -8.76% (active) and the growth (CAKI-1 renal) was 80.4%. For the same compound, the growth (A498 renal) was 90%, the growth (OVCAR-8 ovarian) was 101% and the growth (OVCAR-5 ovarian) was 102%. The growth (OVCAR-3 ovarian) was 105%, the growth (HS 578T breast) was 99.7% and the growth (BT-549 breast) was 105%. For the same compound, the growth (MDA-MB-435 melanoma) was 103% and the growth (SW-620 colon) was 105%.

Compound COc1cc(-c2nc3ccc(C)cc3[nH]2)ccc1OCc1nnc(-c2ccccc2Br)o1 has a growth (786-0 renal) of 31.4%, a growth (MALME-3M melanoma) of 66.8% and a growth (MDA-MB-231 breast) of 69.7%. The growth (SF-268 CNS) was 79.3%, the growth (SF-295 CNS) was -0.44% (active) and the growth (UACC-257 melanoma) was 78.3%. For the same compound, the growth (SK-MEL-28 melanoma) was 70.4%, the growth (EKVX NSCLC) was 64.6% and the growth (UO-31 renal) was 61.8%. For the same compound, the growth (TK-10 renal) was 116%, the growth (ACHN renal) was 76.6% and the growth (CAKI-1 renal) was 66%. It also gave a growth (A498 renal) of 108%, a growth (OVCAR-8 ovarian) of 63.3% and a growth (OVCAR-5 ovarian) of 77.5%. It also gave a growth (OVCAR-3 ovarian) of 75.7%, a growth (HS 578T breast) of 62.2% and a growth (BT-549 breast) of 55.7%. The growth (MDA-MB-435 melanoma) was 85.4% and the growth (SW-620 colon) was 91.9%.

With Cc1ccc(S(=O)(=O)N2CCN(S(=O)(=O)c3oc(-c4ccccc4)nc3C#N)CC2)cc1 the growth (786-0 renal) was 86.6%, the growth (MALME-3M melanoma) was 92.7% and the growth (MDA-MB-231 breast) was 100%. The growth (SF-268 CNS) was 79.1%, the growth (SF-295 CNS) was 132% and the growth (UACC-257 melanoma) was 73.3%. For the same compound, the growth (SK-MEL-28 melanoma) was 78.2%, the growth (EKVX NSCLC) was 81.7% and the growth (UO-31 renal) was 61.7%. It also gave a growth (TK-10 renal) of 77%, a growth (ACHN renal) of 69.4% and a growth (CAKI-1 renal) of 69.8%. For the same compound, the growth (A498 renal) was 88.4%, the growth (OVCAR-8 ovarian) was 84.7% and the growth (OVCAR-5 ovarian) was 91.1%. It also gave a growth (OVCAR-3 ovarian) of 92.5%, a growth (HS 578T breast) of 95.2% and a growth (BT-549 breast) of 76.1%. The growth (MDA-MB-435 melanoma) was 77.6% and the growth (SW-620 colon) was 90%.
